The values that follow come from PubChem BioAssay (Tox21).

The target of experiment [1] is Estrogen receptor (Homo sapiens) (UniProt P03372). As to the kind of experiment: qHTS assay to identify small molecule antagonists of the estrogen receptor alpha (ER-alpha) signaling pathway (AID 743069; active = well fitted curve in the direction sought with a large enough effect in the signal ratio in the repeat runs, not every such curve was filed as active; the % refers to the signal ratio). The gist of the method: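 Reporter cells (ER-alpha-bla, HEK293 background) are conditioned overnight in stripped-serum medium (2% charcoal-stripped FBS). Compound and 17beta-estradiol exposure runs 18 hr at 37C, 5% CO2.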
Estrogen receptor (Homo sapiens), sequence (P03372 whole entry, looked up): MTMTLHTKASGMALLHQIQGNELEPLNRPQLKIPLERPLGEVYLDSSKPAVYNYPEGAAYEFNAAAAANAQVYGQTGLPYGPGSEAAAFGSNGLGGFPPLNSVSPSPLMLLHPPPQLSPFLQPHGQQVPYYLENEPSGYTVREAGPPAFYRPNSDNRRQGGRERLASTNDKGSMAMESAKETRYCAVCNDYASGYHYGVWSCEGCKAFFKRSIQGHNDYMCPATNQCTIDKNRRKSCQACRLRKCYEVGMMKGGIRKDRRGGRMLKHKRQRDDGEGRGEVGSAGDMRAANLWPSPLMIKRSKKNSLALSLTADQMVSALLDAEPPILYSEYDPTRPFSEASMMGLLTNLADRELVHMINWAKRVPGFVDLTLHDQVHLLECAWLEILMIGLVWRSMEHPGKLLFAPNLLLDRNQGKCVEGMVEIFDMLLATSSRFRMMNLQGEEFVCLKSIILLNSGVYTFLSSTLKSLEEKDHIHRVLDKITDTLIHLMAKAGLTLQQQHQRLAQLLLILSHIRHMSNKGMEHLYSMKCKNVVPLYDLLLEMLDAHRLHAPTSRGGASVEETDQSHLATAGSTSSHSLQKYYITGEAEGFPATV
Background: Quantitative high-throughput screening tests each substance at several concentrations.

In experiment [2] the target is Nuclear receptor subfamily 1 group I member 2 (Homo sapiens) (UniProt O75469). Nature of the experiment: CYP3A4 induction through human pregnane X receptor (PXR) by small molecules, qHTS assay (AID 1346984). Note: nearly all actives have a fitted effect of over 40% in size. Note: potency is the fitted concentration of half-maximal effect. The gist of the method:
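Luminescence readout: luciferase signal after One-Glo (30 min, room temperature), following 3 h at 37C with 3uM final Luciferin-IPA P450 substrate. Cells were DPX-2 (HepG2, PXR/CYP3A4-luc co-transfected) dosed for 24 h.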

In experiment [3] the target is Androgen receptor (Homo sapiens) (UniProt P10275). Nature of the experiment: qHTS assay to identify small molecule agonists of the androgen receptor (AR) signaling pathway (AID 743036; active = well fitted activation curve with a large enough effect in the signal ratio in the repeat runs, with a control signal flat, not every such curve was filed as active; the % refers to the signal ratio; note: potency is the fitted concentration of half-maximal effect). The gist of the method:
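HEK293 cells stably carrying a UAS-driven beta-lactamase reporter (GeneBLAzer AR-UAS-bla-GripTite) were plated at 2,000 cells/well, rested 4 h at 37C, then exposed to compounds in DMSO for 16 h. LiveBLAzer B/G FRET substrate was added for 2 h at room temperature; fluorescence read.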

The target is the same in experiment [4]. As to the kind of experiment: qHTS assay to identify small molecule agonists of the androgen receptor (AR) signaling pathway using the MDA cell line (AID 743040; note: nearly all actives have a fitted effect of over 20% in size; note: potency is the fitted concentration of half-maximal effect). The gist of the method: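 Human breast carcinoma MDA-kb2 reporter cells (MMTV-luc, AR/GR elements) were treated for 16 h at 37C in 0% CO2 following a 5 h settling period. Signal was quantified by ONE-Glo luminescence.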

Experiment [5] shares this target. As to the kind of experiment: qHTS assay to identify small molecule antagonists of the androgen receptor (AR) signaling pathway using the MDA cell line (AID 743042; note: nearly all actives have a fitted effect of over 55% in size; note: potency is the fitted concentration of half-maximal effect). The gist of the method:
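MDA-kb2 breast carcinoma cells carrying MMTV-luciferase (AR/GR responsive) were co-treated with compounds and the agonist R1881 for 16 h at 37C. Inhibition read as ONE-Glo luminescence; CellTiter-Fluor fluorescence measured in parallel for cytotoxicity.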

The target is the same in experiment [6]. Nature of the experiment: qHTS assay to identify small molecule antagonists of the androgen receptor (AR) signaling pathway (AID 743035; active = well fitted inhibition curve with a large enough effect in the signal ratio in the repeat runs, not every such curve was filed as active; the % refers to the signal ratio; note: potency is the fitted concentration of half-maximal effect). The gist of the method:
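Fluorescence from a beta-lactamase FRET substrate (LiveBLAzer B/G, 2 h, room temperature) measured inhibition of R1881-stimulated signaling in GeneBLAzer AR-UAS-bla HEK293 cells exposed to compound for 16 h at 37C.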

For experiment [7], the target named is Nuclear receptor subfamily 1 group I member 2 (Homo sapiens) (UniProt O75469). As to the kind of experiment: Human pregnane X receptor (PXR) activation by small molecules, qHTS assay (AID 1346985). Note: nearly all actives have a fitted effect of over 40% in size. Note: potency is the fitted concentration of half-maximal effect. The gist of the method:
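DPX-2 cells (HepG2 co-transfected with a PXR response element and a CYP3A4-promoter luciferase construct) were seeded at 2,000 per well, rested 5 hr at 37C, then exposed to DMSO-dissolved compounds for 24 hr. Activation was read as luciferase luminescence.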

In experiment [8] the target is Nuclear receptor subfamily 1 group I member 2 (Rattus norvegicus) (UniProt Q9R1A7). As to the kind of experiment: Rat pregnane X receptor (rPXR) activation by small molecules, qHTS assay (AID 1346983). Note: nearly all actives have a fitted effect of over 20% in size. Conditions: rPXR luciferase reporter cells, One-Glo luminescence, 24 h; max activation: stronger effect = higher value. The gist of the method: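 Cell-based rPXR activation assay: rPXR cells, 2,000 per well, rested 5hr at 37 C, then exposed to compounds in DMSO for 24 hr at 37 C. Luciferase activity read by One-Glo luminescence after 30 min at room temperature.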
Nuclear receptor subfamily 1 group I member 2 (Rattus norvegicus), sequence (Q9R1A7 whole entry, looked up): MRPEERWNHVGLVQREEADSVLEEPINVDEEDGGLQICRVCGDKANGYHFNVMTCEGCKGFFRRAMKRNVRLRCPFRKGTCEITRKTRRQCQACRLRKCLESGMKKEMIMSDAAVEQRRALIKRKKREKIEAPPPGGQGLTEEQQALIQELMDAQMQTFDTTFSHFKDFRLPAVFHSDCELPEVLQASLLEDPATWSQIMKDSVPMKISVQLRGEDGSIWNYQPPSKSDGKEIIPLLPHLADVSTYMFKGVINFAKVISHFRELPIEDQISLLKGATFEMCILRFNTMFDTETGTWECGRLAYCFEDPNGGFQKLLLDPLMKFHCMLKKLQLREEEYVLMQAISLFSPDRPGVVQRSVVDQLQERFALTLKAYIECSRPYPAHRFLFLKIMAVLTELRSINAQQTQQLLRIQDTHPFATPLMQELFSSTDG

Experiment [9] is described as follows: qHTS assay for small molecule activators of the heat shock response signaling pathway (AID 743210; active = well fitted activation curve with a large enough effect in the signal ratio in the repeat runs, with a control signal flat, not every such curve was filed as active; the % refers to the signal ratio;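 note: HeLa cells with beta-lactamase reporter driven by heat shock elements; series mostly up to about 63 µM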). The gist of the method: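 Quantitative high-throughput format using an engineered HeLa line in which heat shock response elements drive beta-lactamase; after 5 h with compound, cells received a B/G FRET substrate and fluorescence was read.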
The nature of experiment [10]: Caspase-3/7 induction in HepG2 cells by small molecules, qHTS assay (AID 1346978). Note: nearly all actives have a fitted effect of over 15% in size. The gist of the method:
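Wild-type HepG2 cells, 2,000/well, settled 5 hr at 37 C and 5% CO2, then compound-treated for 17 hr; caspase-3/7 activity read by luminescent Caspase-Glo 3/7 after 30 min at room temperature.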

The target of experiment [11] is Acetylcholinesterase (Homo sapiens) (UniProt P22303). Nature of the experiment: Acetylcholinesterase (AChE) small molecule antagonists: colormetric cell-based qHTS assay (AID 1347395; calls by dose curve; note: nearly all actives have a fitted effect of over 30% in size). The gist of the method: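 SH-SY5Y cells, plated overnight at 37 C, were exposed to compounds for 30 min at 37 C and 5% CO2. Acetylthiocholine plus DTNB was then added, and thiocholine from endogenous AChE was quantified colorimetrically after 90 min at 37 C.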
Acetylcholinesterase (Homo sapiens), sequence (P22303 whole entry, looked up): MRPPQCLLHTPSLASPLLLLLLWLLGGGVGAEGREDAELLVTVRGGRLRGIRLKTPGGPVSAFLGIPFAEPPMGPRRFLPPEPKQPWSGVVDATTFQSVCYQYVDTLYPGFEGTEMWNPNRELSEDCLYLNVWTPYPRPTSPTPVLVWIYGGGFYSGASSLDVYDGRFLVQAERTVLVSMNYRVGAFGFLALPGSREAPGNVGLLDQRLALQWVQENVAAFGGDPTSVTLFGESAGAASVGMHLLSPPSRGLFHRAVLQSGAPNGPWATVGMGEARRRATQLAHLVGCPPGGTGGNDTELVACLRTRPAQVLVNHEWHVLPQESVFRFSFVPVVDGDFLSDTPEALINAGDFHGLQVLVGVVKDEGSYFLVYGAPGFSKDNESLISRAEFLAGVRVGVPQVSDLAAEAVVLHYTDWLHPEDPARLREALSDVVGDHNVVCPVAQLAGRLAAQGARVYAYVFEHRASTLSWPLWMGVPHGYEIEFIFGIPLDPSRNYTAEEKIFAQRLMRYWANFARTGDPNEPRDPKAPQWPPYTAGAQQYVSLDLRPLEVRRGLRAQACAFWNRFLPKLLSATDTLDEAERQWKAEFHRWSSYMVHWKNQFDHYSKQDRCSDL

Experiment [12] shares this target. Nature of the experiment: Acetylcholinesterase (AChE) small molecule antagonists: enzyme-based qHTS assay (AID 1347397; calls by dose curve; note: nearly all actives have a fitted effect of over 55% in size). The conditions noted are these: Potency: AChE enzyme activity inhibition; outcome: AChE enzyme activity inhibition. The gist of the method: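 Enzyme inhibition was scored from DTNB-detected thiocholine formed by recombinant human AChE acting on acetylthiocholine. The 30 min compound preincubation and 10 min substrate reaction were both run at room temperature, with DMSO as vehicle control.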

Experiment [13] shares this target. As to the kind of experiment: Acetylcholinesterase (AChE) small molecule antagonists: fluorescence cell-based qHTS assay (AID 1347398; calls by dose curve; note: nearly all actives have a fitted effect of over 50% in size). Conditions: Potency: AChE activity; outcome: AChE activity. The gist of the method: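 Endogenous acetylcholinesterase of SH-SY5Y neuroblastoma cells is measured in situ. After overnight attachment and 30 min compound exposure, cells receive acetylthiocholine and Thiolite Green; fluorescence is read after 40 min at room temperature.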

Experiment [14] shares this target. Nature of the experiment: Acetylcholinesterase (AChE) small molecule antagonists: enzyme-based qHTS assay with human liver microsomes (AID 1347399; calls by dose curve; note: nearly all actives have a fitted effect of over 60% in size). Conditions: Potency: qHTS inhibition; outcome: qHTS inhibition. The gist of the method: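 Recombinant human AChE (50 mU/mL in the enzyme mix) and human liver microsomes (0.25 mg/mL final) were preincubated with compound and NADPH (0.25 mg/mL final) for 30 min at 37 C. Acetylthiocholine/DTNB was then added; thiocholine was read colorimetrically after 10 min at room temperature.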

Several values for one entry are separate records, joined by “and”; a condition that tells them apart may be missing. Equal values may be shown once. Values without a mark were called inactive. Inconclusive results are not listed. Activity calls are given as the source filed them. Unless noted, calls come from the whole dose curve; as a rule, active = well fitted curve in the direction sought with a large enough effect in the repeat runs; inconclusive = weak or mixed curves; inactive = no such curve, though single readings can be large; an effect the other way counts as inactive or inconclusive.
% is set by controls: 0 for no effect and ±100 for the full control effect.

Androgen receptor (Homo sapiens), sequence (P10275 whole entry, looked up): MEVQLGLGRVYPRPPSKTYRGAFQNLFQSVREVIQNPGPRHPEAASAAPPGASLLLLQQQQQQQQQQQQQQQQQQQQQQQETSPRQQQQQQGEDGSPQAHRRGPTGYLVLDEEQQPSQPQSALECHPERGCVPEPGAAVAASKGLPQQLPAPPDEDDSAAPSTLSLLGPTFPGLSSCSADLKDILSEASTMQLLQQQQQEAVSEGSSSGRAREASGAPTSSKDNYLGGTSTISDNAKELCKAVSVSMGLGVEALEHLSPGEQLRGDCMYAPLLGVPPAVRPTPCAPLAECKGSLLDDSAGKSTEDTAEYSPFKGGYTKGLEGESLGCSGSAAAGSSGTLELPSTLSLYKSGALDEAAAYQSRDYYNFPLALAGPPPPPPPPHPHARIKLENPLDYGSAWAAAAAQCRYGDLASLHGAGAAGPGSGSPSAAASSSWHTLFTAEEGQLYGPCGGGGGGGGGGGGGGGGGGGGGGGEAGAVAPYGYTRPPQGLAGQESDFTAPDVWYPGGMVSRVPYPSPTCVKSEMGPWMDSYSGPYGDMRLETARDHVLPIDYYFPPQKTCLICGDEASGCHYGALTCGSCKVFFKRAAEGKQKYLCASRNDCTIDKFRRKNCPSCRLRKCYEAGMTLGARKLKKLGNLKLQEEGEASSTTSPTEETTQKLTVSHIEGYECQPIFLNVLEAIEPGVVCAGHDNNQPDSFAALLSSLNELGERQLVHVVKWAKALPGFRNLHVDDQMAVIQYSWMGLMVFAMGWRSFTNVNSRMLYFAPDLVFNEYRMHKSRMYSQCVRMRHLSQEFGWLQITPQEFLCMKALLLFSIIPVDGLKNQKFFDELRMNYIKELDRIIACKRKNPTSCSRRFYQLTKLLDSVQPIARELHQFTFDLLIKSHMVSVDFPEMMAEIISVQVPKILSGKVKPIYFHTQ

`C[C@@H](Cc1ccccc1)NCCC(c1ccccc1)c1ccccc1`: the Potency entry in experiment [1] was “inactive”. The Potency in [2] was 12.6 µM (active).

In the case of `O=c1ccc2cc(O[C@@H]3O[C@H](CO)[C@@H](O)[C@H](O)[C@H]3O)c(O)cc2o1`, the Potency in experiment [3] is 9.1 µM (active). The Potency result in experiment [4] and in [5] was “inactive” throughout.

Regarding `CCCCNC(C)(C)[P+](=O)O`, the Potency entry in experiment [6], in experiment [3], in [4], in experiment [5] and in experiment [1] was “inactive” in each case.

With `CNC(C)CC1CCCCC1` (stereo not drawn), the Potency result in [6], in experiment [3], in experiment [4], in [5] and in [1] was “inactive” in each case.

Consider `CN1CC[C@@]23CCCC[C@@H]2[C@@H]1Cc1ccc(O)cc13`, for which the Potency entry in experiment [3] and in experiment [5] was “inactive” throughout. Also, the Potency in [4] was 26.6 µM (active).

Consider `O=C(NC(=O)c1c(F)cccc1F)Nc1ccc(Cl)c(Oc2ncc(C(F)(F)F)cc2Cl)c1`, for which the Potency result in experiment [2] and in [7] was “inactive” throughout.

As for `CN[C@@]1(c2ccccc2Cl)CCCCC1=O`, the Potency entry in experiment [1] was “inactive”.

Regarding `O=C1CN=C(c2ccccc2)c2cc(Cl)ccc2N1`, the Potency entry in experiment [1] is “inactive”.

For `COC(=O)[C@H]1[C@@H](OC(=O)c2ccccc2)C[C@@H]2CC[C@H]1N2C`, the Potency entry in experiment [6], in [3], in experiment [4], in experiment [5] and in experiment [1] was “inactive” each time.

Turning to `C[C@@H]1[C@H](O)[C@@H](C)/C=C/C=C/CC/C=C/C=C/C=C/C=C/[C@H](O[C@H]2O[C@@H](C)[C@H](O)[C@@H](N)[C@H]2O)CC2O[C@](O)(C[C@@H](O)[C@H](O)CC[C@@H](O)C[C@@H](O)C[C@@H](O)CC(=O)O[C@H]1C)C[C@H](O)[C@H]2C(=O)O`, the Potency result in experiment [6], in experiment [3], in experiment [4], in experiment [5] and in experiment [1] was “inactive” each time.

As for `Cc1cc(C)cc(C(=O)OC2C[C@H]3CC[C@@H](C2)N3C)c1` (stereo partly drawn), the Potency entry in [1] is “inactive”. Further, in [8], the max activation is -1.64%.

Consider `CCCCCc1cc(O)c2c(c1)OC(C)(C)c1ccc(C)cc1-2`, for which, in experiment [6], the Potency is 16.9 µM (active). Further, the Potency entry in experiment [4] is “inactive”.

Regarding `C1CN(P2(N3CC3)=NP(N3CC3)(N3CC3)=NP(N3CC3)(N3CC3)=N2)CCO1` (stereo not drawn), the Potency result in [1] is “inactive”.

Take `C[C@]12CC[C@@H]3c4ccc(OC(=O)N(CCCl)CCCl)cc4CC[C@H]3[C@@H]1CC[C@@H]2OP(=O)(O)O`: the Potency was 10.7 µM (active) and 19 µM (active) in [6]; 5.31 µM (active) and 10.6 µM (active) in [4]. For the same compound, in [5], the Potency result is “inactive”.

Consider `CCCSc1cc(OC)c(CCN)cc1OC`, for which, in [6], the Potency is 6.55 µM (active). Further, the Potency result in experiment [4], in experiment [5] and in [1] was “inactive” each time.

`CC(C)[C@H]1C(=O)N2CCC[C@H]2[C@]2(O)O[C@](NC(=O)[C@@H]3C[C@@H]4c5cccc6[nH]cc(c56)C[C@H]4N(C)C3)(C(C)C)C(=O)N12`: the Potency result in experiment [1] was “inactive”.

As for `O=C1C=C2C=C[C@@H]3C[C@@]2(O1)[C@H]1CCCCN31`, in [8], the max activation was -20.5%.

Take `CCNC1(c2cccs2)CCCCC1=O` (stereo not drawn): in [1], the Potency entry was “inactive”.

As for `C[C@@H]1[C@@H]2Cc3ccc(O)cc3[C@@]1(C)CCN2CC1CC1`, the Potency entry in experiment [6], in experiment [3], in [4] and in experiment [5] was “inactive” throughout.

For the compound `COc1cc(C[C@H](C)N)c(OC)cc1C`, the Potency entry in [1] is “inactive”.

Turning to `C/C=C(\CC)C(=O)NC(N)=O`, the Potency result in [1] is “inactive”.

For the compound `CCC/C=C/C=C/C(=O)O[C@H]1/C(=C/C(=O)OC)C[C@H]2C[C@H]([C@@H](C)O)OC(=O)C[C@H](O)C[C@@H]3C[C@H](OC(C)=O)C(C)(C)[C@](O)(C[C@@H]4C/C(=C/C(=O)OC)C[C@H](/C=C/C(C)(C)[C@]1(O)O2)O4)O3`, in experiment [1], the Potency result was “inactive”. Moreover, the max activation in experiment [8] was 2.43%.

Turning to `CN(C)CCCCCCN(C)C` (tested in a mixture with another compound), the max activation in experiment [8] is -5.32%.

In the case of `COC(=O)[C@@H]1[C@H]2CC[C@@H](C[C@H]1OC(=O)c1ccccc1)N2C`, the Potency result in [6], in experiment [3], in experiment [4], in [5] and in experiment [7] was “inactive” in each case.

Consider `O=C1OC2(c3cc(Br)c(O)cc3Oc3c2cc(Br)c(O)[c]3[Hg])c2ccccc21` (stereo not drawn), for which the Potency result in experiment [2] and in experiment [7] was “inactive” in each case.

In the case of `C[C@]12CC[C@H](O)C[C@H]1CC[C@@H]1[C@@H]2CC[C@]2(C)[C@@H](c3ccc(=O)oc3)C[C@H]3O[C@]132`, the Potency in experiment [6] is 6.01 µM (active); in experiment [5], 21.1 µM (active); in [2], 5.01 µM (active); in experiment [7], 3.98 µM (active).

For the compound `C[C@@H](N)C(=O)c1ccccc1`, the Potency result in experiment [6], in experiment [3], in experiment [4] and in experiment [5] was “inactive” in each case.

On to `Brc1ccc(Oc2ccc(Br)cc2)cc1`, for which the Potency result in experiment [9], in experiment [10], in [11], in experiment [12], in experiment [13] and in experiment [14] was “inactive” each time.

Turning to `Clc1cc(Cl)c(-c2c(Cl)c(Cl)cc(Cl)c2Cl)cc1Cl`, the Potency entry in experiment [10], in experiment [11], in experiment [12], in [13] and in [14] was “inactive” in each case.

For the compound `Clc1ccc(C(Cn2ccnc2)OCc2csc3c(Cl)cccc23)c(Cl)c1` (stereo not drawn), the Potency entry in experiment [4] is “inactive”.

Regarding `CC1(C)C(C=C(Cl)Cl)C1C(=O)OCc1cccc(Oc2ccccc2)c1` (stereo not drawn), the Potency result in experiment [10], in [11], in [12], in experiment [13] and in [14] was “inactive” throughout.

In the case of `Oc1cc(Cl)cc(Cl)c1Cl`, the Potency entry in [10], in experiment [11], in [12], in [13] and in experiment [14] was “inactive” in each case.
